For 20 compounds, growth inhibition, inhibition and outcome results are on record in PubChem BioAssay.

One may read the inhibition as the relative decrease from the control value, in per cent.

Unmarked numbers belong to inactive results. For some of these results: Measured potencies and affinities stand elsewhere. Activity calls are given as the source filed them. Unless noted, no rule for the calls is given here.

Assay [1] can be described thus: antimalarial activity against Dd2 strain (AID 2302;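 active = growth inhibition above 50% at the single 2 µM test dose, taken to imply half-maximal potency below 2 µM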;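 also: 0% = DMSO untreated growth and 100% = chloroquine plus artemisinin killed control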). The conditions noted are these: P. falciparum Dd2 in RBCs, LDH growth readout, 72 h; at 2 µM; hits give high values.
Assay [2] is described as follows: human hepatoma cell viability loss – ATP luminescence, cytotoxicity control for P. falciparum antimalarial project, primary screen (AID 2303;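 active = inhibition above 50%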;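 also: 0% = DMSO wells and 100% = digitonin-killed cells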). Particulars: HepG2 viability, 24-48 h, at 10 µM, hits give high values.
In assay [3] the target is L-lactate dehydrogenase (Plasmodium falciparum (isolate CDC / Honduras)) (UniProt Q27743). In words: PfLDH activity inhibition – cell lysate, 3D7 strain, counter-screen for P. falciparum growth inhibition project (AID 2304).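 Also: 0% = vehicle and 100% = reference inhibitor.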 The conditions noted are these: P. falciparum 3D7 crude extract, LDH APAD/NBT absorbance; at 2 µM; hits give high values. For orientation: A counterscreen serves to expose hits that act by an unwanted route or on another target.
Sequence of L-lactate dehydrogenase (Plasmodium falciparum (isolate CDC / Honduras)) (Q27743 whole entry, looked up): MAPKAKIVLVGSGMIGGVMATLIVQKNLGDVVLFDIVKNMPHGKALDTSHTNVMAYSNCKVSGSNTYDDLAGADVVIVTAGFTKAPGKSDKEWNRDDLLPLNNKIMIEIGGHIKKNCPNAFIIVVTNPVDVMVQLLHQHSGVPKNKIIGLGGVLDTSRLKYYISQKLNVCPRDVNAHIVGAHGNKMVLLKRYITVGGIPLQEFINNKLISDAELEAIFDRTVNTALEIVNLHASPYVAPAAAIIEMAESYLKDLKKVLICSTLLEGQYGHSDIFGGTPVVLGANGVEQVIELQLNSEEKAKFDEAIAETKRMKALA

Assay [4] is described as follows: inhibition of 3D7 malaria parasite growth – strain 3D7 (AID 2306).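 Also: 0% = DMSO wells and 100% = chloroquine plus artemisinin control wells.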 Particulars: P. falciparum 3D7 erythrocytic growth, LDH absorbance, 72 h; at 2 µM; hits give high values.
The target in assay [5] is Calcium-dependent protein kinase 1 (Plasmodium falciparum (isolate 3D7)) (UniProt P62344). Description: PfCDPK1 kinase inhibitors, biochemical, TCAMS library (AID 1159585; cut-off not given, nearly all actives have IC50 up to about 0.98 µM;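 also: inhibitors leave more ATP so luminescence rises with inhibition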). Particulars: recombinant PfCDPK1, Kinase-Glo ATP depletion luminescence.
Sequence of Calcium-dependent protein kinase 1 (Plasmodium falciparum (isolate 3D7)) (P62344 whole entry, looked up): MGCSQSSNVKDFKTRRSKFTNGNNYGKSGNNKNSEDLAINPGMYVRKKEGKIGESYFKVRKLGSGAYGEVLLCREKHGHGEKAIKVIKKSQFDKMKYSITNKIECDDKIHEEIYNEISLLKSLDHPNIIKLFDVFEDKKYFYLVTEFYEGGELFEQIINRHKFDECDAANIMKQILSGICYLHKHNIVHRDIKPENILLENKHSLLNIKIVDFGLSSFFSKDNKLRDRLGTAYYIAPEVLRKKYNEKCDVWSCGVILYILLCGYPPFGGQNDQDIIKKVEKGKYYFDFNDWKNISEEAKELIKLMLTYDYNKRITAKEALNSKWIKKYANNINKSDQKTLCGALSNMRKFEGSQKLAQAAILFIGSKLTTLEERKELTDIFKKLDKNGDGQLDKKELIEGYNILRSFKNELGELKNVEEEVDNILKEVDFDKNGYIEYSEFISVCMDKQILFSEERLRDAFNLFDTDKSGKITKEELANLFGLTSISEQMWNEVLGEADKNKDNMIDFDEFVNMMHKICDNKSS
The target of assay [6] is Plasmodium falciparum protein kinase 6 (PK6, PF3D7_1337100) (UniProt Q8IDW1). In words: PfPK6 kinase inhibitors, biochemical, TCAMS library (AID 1159586). Particulars: recombinant PfPK6, Kinase-Glo ATP depletion luminescence.
Sequence of Plasmodium falciparum protein kinase 6 (PK6, PF3D7_1337100) (Q8IDW1 1-305): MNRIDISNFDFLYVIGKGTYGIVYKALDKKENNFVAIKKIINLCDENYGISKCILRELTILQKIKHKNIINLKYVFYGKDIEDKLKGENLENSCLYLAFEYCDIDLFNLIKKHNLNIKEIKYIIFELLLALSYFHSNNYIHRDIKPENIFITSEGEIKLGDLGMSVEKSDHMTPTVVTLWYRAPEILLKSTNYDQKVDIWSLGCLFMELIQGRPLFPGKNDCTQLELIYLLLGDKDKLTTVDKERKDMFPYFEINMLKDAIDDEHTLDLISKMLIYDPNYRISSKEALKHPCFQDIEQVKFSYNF
For assay [7], the target named is Protein kinase 7 (PK7), Plasmodium falciparum 3D7 (PF3D7_0213400) (UniProt Q7YTF7). Description: inhibition of Plasmodium PK7 catalytic activity – biochemical, TCAMS antimalarial set, Kinase-Glo luminescence (AID 1159587). Particulars: recombinant PfPK7, Kinase-Glo ATP depletion luminescence.
Sequence of Protein kinase 7 (PK7), Plasmodium falciparum 3D7 (PF3D7_0213400) (Q7YTF7 1-343): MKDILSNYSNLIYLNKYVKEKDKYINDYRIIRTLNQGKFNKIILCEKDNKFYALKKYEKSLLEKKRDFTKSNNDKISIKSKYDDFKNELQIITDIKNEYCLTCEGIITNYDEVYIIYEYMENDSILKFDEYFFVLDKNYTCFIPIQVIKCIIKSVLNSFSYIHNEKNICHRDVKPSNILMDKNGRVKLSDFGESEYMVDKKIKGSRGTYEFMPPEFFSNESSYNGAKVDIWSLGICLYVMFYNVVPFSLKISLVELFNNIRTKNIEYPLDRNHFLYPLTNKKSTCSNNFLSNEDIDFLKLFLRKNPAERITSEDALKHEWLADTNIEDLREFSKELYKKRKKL
Assay [8] addresses Calcium-dependent protein kinase 4 (Plasmodium falciparum (isolate 3D7)) (UniProt Q8IBS5). In words: PfCDPK4 kinase inhibitors, biochemical, TCAMS library (AID 1159588; cut-off not given, nearly all actives have IC50 up to about 0.91 µM). The conditions noted are these: recombinant PfCDPK4, Kinase-Glo ATP depletion luminescence. In general terms: Kinase-Glo measures the ATP left after a reaction by luminescence.

Sequence of Calcium-dependent protein kinase 4 (Plasmodium falciparum (isolate 3D7)) (Q8IBS5 whole entry, looked up): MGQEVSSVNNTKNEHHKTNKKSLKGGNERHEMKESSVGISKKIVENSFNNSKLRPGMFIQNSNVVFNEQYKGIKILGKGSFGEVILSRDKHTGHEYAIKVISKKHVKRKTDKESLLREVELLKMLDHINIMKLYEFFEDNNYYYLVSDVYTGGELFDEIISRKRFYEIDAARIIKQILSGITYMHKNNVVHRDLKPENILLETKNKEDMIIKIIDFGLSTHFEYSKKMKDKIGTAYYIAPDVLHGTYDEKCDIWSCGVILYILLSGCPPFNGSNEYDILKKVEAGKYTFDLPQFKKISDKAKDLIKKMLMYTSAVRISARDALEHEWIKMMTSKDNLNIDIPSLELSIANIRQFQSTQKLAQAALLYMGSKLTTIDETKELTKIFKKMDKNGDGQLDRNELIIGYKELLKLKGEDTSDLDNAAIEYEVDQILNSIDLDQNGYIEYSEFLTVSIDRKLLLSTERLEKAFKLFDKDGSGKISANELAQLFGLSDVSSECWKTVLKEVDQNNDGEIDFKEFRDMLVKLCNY

Regarding `Clc1ccc(Nc2nc3nonc3nc2Nc2ccc(Cl)c(Cl)c2)cc1`, the growth inhibition in assay [1] was 92% (active); in assay [4], 99% (active). Besides, the inhibition in assay [2] is 75% (active); in assay [3], 0%. The result in assay [5], in assay [6], in assay [7] and in assay [8] was inactive.

Turning to `O=C(/C=C/c1ccc(C(F)(F)F)cc1)NCCCCCN1CCCN(C(=O)Nc2ccc(Cl)cc2)CC1`, the values for the growth inhibition in assay [1] and in assay [4] were -1% and 99% (active), respectively. Moreover, the results for the inhibition in assay [2] and in assay [3] were 28% and -1%, respectively. Also, the result in assay [5], in assay [6], in assay [7] and in assay [8] was inactive.

As to `CCN(CC)CCN1C(=O)c2oc3ccc(F)cc3c(=O)c2C1c1cccc(Cl)c1` (stereo not given), the growth inhibition in assay [1] is 93% (active); in assay [4], 99% (active). Also, the inhibition in assay [2] was -4%; in assay [3] it was -2%. The result in assay [5], in assay [6], in assay [7] and in assay [8] was inactive.

Regarding `CCCCNC[C@@H](O)[C@H](Cc1ccccc1)NC(=O)c1cc(NCC)cc(N2CCCCS2(=O)=O)c1`, the growth inhibition in assay [1] is 98% (active); in assay [4], 99% (active). Further, the inhibition in assay [2] was 11%; in assay [3], 2%. In addition, the result in assay [5], in assay [6], in assay [7] and in assay [8] was inactive.

Turning to `FC(F)(F)c1ccc2c(C=Cc3ccncc3)c[nH]c2c1`, the growth inhibition is 76% (active) in assay [1] and 98% (active) in assay [4]. The inhibition in assay [2] is -12%; in assay [3] it was -2%. For the same compound, the result in assay [5], in assay [6], in assay [7] and in assay [8] was inactive.

On to `COc1cc2c(cc1C=CC(=O)N1CCN(Cc3nc4sc(C)c(C)c4c(=O)[nH]3)CC1)OC(C)C2` (stereo not given), for which the growth inhibition in assay [1] is 87% (active); in assay [4], 82% (active). The inhibition in assay [2] was -1%; in assay [3], -9%. The result in assay [5], in assay [6], in assay [7] and in assay [8] was inactive.

For the compound `CCCOc1cc(OCCC)cc(-c2cc(=O)c3ccccc3[nH]2)c1`, the growth inhibition in assay [1] is 96% (active); in assay [4] it was 99% (active). For the same compound, the inhibition is 33% in assay [2] and -2% in assay [3]. For the same compound, the outcome in assay [5], in assay [6], in assay [7] and in assay [8] was inactive.

Take `O=C(NCCCCN1CCN(c2cccc(Cl)c2Cl)CC1)c1ccc2c(c1)CCN(C1CCC1)CC2`: the growth inhibition was 31% in assay [1] and 95% (active) in assay [4]. The inhibition in assay [2] was 97% (active); in assay [3] it was 3%. The outcome in assay [5], in assay [6], in assay [7] and in assay [8] was inactive.

Turning to `O=C(CNCC1CCCCC1)Nc1cc(C(F)(F)F)ccc1Cl`, the figures for the growth inhibition in assay [1] and in assay [4] were 67% (active) and 86% (active), respectively. Further, the inhibition in assay [2] is 1%; in assay [3], 2%. Also, the result in assay [5], in assay [6], in assay [7] and in assay [8] was inactive.

On to `CCSc1nc2sc3c(c2c(=O)n1-c1ccccc1)CCN(C)C3`, for which the growth inhibition in assay [1] was 71% (active); in assay [4] it was 83% (active). Further, the inhibition is 16% in assay [2] and -3% in assay [3]. Further, the outcome in assay [5], in assay [6], in assay [7] and in assay [8] was inactive.

For the compound `N#Cc1cc([N+](=O)[O-])ccc1-n1nc(-c2cccc(Cl)c2)n(CC2CCCO2)c1=S` (stereo not given), the growth inhibition is 89% (active) in assay [1] and 91% (active) in assay [4]. The inhibition in assay [2] was 0%; in assay [3], -2%. Moreover, the outcome in assay [5], in assay [6], in assay [7] and in assay [8] was inactive.

Turning to `CC(C)c1cn2c3c(cc(C(=O)N[C@@H](Cc4ccccc4)[C@H](O)CNC4CCCCC4)cc13)N(C)S(=O)(=O)CC2`, the growth inhibition in assay [1] is 99% (active); in assay [4] it was 98% (active). Moreover, the inhibition was 9% in assay [2] and 0% in assay [3]. Also, the result in assay [5], in assay [6], in assay [7] and in assay [8] was inactive.

As for `Cc1cc(N2CCN(C(=O)OC(C)(C)C)CC2)ccc1N`, the growth inhibition in assay [1] is 38%; in assay [4], 92% (active). Further, the figures for the inhibition in assay [2] and in assay [3] were 11% and -2%, respectively. The result in assay [5], in assay [6], in assay [7] and in assay [8] was inactive.

As for `O=C(Nc1ccc(-c2ccccc2)cc1)Nc1cccc(Cn2cnc(N3CCCNCC3)cc2=O)c1`, the growth inhibition in assay [1] is 13%; in assay [4] it was 88% (active). Further, the inhibition is 8% in assay [2] and 4% in assay [3]. The outcome in assay [5], in assay [6], in assay [7] and in assay [8] was inactive.

In the case of `Clc1ccc(-c2ncc(-c3ccncc3)[nH]2)cc1Cl`, the growth inhibition was 63% (active) in assay [1] and 96% (active) in assay [4]. Further, the inhibition is 1% in assay [2] and -5% in assay [3]. Moreover, the result in assay [5], in assay [6], in assay [7] and in assay [8] was inactive.

On to `c1ccc(CCNCc2cccc(-c3ccc(CNc4ccc5ncccc5c4)cc3)c2)cc1`, for which the growth inhibition in assay [1] was 27%; in assay [4] it was 93% (active). Also, the inhibition in assay [2] was 43%; in assay [3], -2%. In addition, the result in assay [5], in assay [6], in assay [7] and in assay [8] was inactive.

For the compound `Nc1ccc(Oc2ccc(Cc3cnc(N)nc3N)cc2)cc1`, the figures for the growth inhibition in assay [1] and in assay [4] were 5% and 86% (active), respectively. In addition, the inhibition in assay [2] is 10%; in assay [3] it was -3%. The outcome in assay [5], in assay [6], in assay [7] and in assay [8] was inactive.

As to `O=C(/C=C/c1ccc(Cl)c(Cl)c1)NCCCN1CCC(c2c[nH]c3ccccc23)CC1`, the growth inhibition was 5% in assay [1] and 90% (active) in assay [4]. Moreover, the inhibition is 48% in assay [2] and -4% in assay [3]. For the same compound, the result in assay [5], in assay [6], in assay [7] and in assay [8] was inactive.

For the compound `Oc1ccc(-c2cc(-c3ccc(O)cc3)nc(-c3ccccc3)n2)cc1`, the growth inhibition in assay [1] is 97% (active); in assay [4], 96% (active). The inhibition in assay [2] is 0%; in assay [3], -1%. In addition, the result in assay [5], in assay [6], in assay [7] and in assay [8] was inactive.

As for `N=C(N)c1ccc(-c2cc(-c3cccc(C(=N)N)c3)on2)cc1`, the growth inhibition was 45% in assay [1] and 96% (active) in assay [4]. In addition, the inhibition in assay [2] is 7%; in assay [3] it was 2%. Also, the result in assay [5], in assay [6], in assay [7] and in assay [8] was inactive.
